Source: PubChem BioAssay (NCATS)
Records with an inconclusive call do not appear. Values without a mark were called inactive. Calls of active or inactive are those of the source. Calls come from the whole dose curve; as a rule, active = well fitted curve in the direction sought with a large enough effect; inconclusive = small, poorly fitted or top-dose-only effect, or another doubt; inactive = no such curve, though single readings can be large; an effect the other way counts as inactive or inconclusive.

biological target: Calcium and integrin-binding protein 1 (Homo sapiens) (UniProt Q99828); experiment: Confirmatory qHTS for Identification of Calcium Integrin Binding Protein 1 (CIB1) Competitor (AID 1508617); settings: CIB1 binding competition assay, biochemical qHTS; series mostly up to 76.6 µM; activity change, negative = inhibition: at the top concentration; note: nearly all actives have a fitted effect of over 65% in size
Sequence (Q99828 whole entry, looked up): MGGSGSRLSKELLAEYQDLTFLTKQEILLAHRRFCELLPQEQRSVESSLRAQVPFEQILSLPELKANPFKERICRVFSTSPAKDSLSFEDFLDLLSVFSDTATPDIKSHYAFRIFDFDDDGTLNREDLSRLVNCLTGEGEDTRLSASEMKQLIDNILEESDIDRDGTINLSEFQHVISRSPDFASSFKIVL
Excerpt: Assay Provider: Ulhas P. Naik, PhD
Sidney Kimmel Medical College
Thomas Jefferson University, Philadelphia, PA
Primary function of platelets is to maintain hemostasis. At the site of vascular injury, platelets adhere to adhesive proteins such as collagen and von Willebrand factor. Adherent platelets are activated and generate soluble platelet agonists such as thrombin, ADP and thromboxane A2. Following exposure of circulating platelets to these agonists, results in platelet shape change, granule secretion and activation of platelet integrin alphaIIb-beta3. Ligand binding to activated integrin alphaIIb-beta3 triggers outside-in signaling, leading to platelet aggregation, stabilization of platelet plug, and clot retraction. Upon atherosclerotic plaque rupture also causes platelet plug formation, which underlies a number of cardiovascular diseases such as myocardial infraction and stroke. A number of anti-platelet drugs such as aspirin, clopidogrel, prasugrel, vorapaxar, and eptifibatide are currently available to prevent the thrombotic complications. However, these anti-platelet agents have several limitations including inherent variability in individual responses, developing resistance, and serious bleeding side effects. For these reasons they are not suitable for long-term protection. Based on the experiences with current anti-platelet drugs, it appears that the most useful therapeutic approach is to intersect the secondary responses such as integrin outside-in signaling or recruitment of platelets by TxA2 and secreted ADP. Compounds, which can largely preserve the primary hemostatic function of platelets but inhibit secondary response will be most desired therapeutic agents for treatment of cardiovascular disease.
CIB1 is a calcium integrin binding protein, which specifically interact with the alphaIIb subunit of integrin alphaIIb-beta3. Binding of CIB1 to alphaIIb regulates the outside-in signaling in platelets, which is needed for thrombus stabilization and thrombus growth. […] Therefore, we propose that discovery of a small molecule that can prevent the association of CIB1 and alphaIIb-beta3 will be a potential anti-platelet agent that can block the thrombus formation without undue effect on hemostasis.
To develop fluorescence polarization (FP) assay using fluorescently labeled alphaIIb peptide and CIB1 protein. Using FP assay characterize the binding affinity, competitive inhibition, and acceptable Z factor (0.5 to1) in order to perform the HTS to identify small molecule compound that can prevent CIB1 binding to platelet integrin alphaIIb-beta3. Active compounds were re-acquired and validated using confirmatory and counterscreens.
[1] Naik MU, Nigam A, Manrai P, et al. CIB1 deficiency results in impaired thrombosis: the potential role of CIB1 in outside-in signaling through integrin alpha IIb beta 3. J Thromb Haemost. 2009;7(11):1906-1914. doi:10.1111/j.1538-7836.2009.03581.
SEQUENCE No. (1, 2, 3, etc.); […] (e.g., Cells, Incubation, Reagent, etc.); VALUE and DESCRIPTION.
1; Reagent; 3 uL; Protein or buffer (4/3x)
2; Compound; 46 nL; Control inhibitor / compound library
3; Time; 15 min; Room temperature incubation
4; Reagent; 1 uL; Fluorescent labeled peptide (4x)
5; Time; 1000 rpm; Centrifuge
6; Time; 15 min; Room temperature incubation
7; Detection; Ex 480/ Em 540; ViewLux Fluorescence Read
NOTES (numbers refer to sequence above)
1; Protein Mixture: C1B1-GST (final concentrations of 1 uM). Buffer composition: 5 mM HEPES pH 7.4, 125 mM NaCl, 5 mM CaCl2, 0.01% Tween20.
2; Control Inhibitor: unlabeled peptide (final concentration range 17.4 nM to 572 uM). Compound Library final concentration range 18.3 nM to 114 uM.
3; Room temperature incubation.
4; Fluorescent Labeled Peptide: FITC-alphaIIb (final concentration of 100 nM). Sequence of alphaIIb peptide: Acetyl-[…]-FITC (purity is 95.83%).
6; Room temperature incubation.
[…]
% is set by controls: 0 for no effect and ±100 for the full control effect; potency is the fitted concentration of half-maximal effect.

SMILES | activity change, negative = inhibition | Potency
CCC1C(=O)N(C)c2cnc(Nc3ccc(C(=O)NC4CCN(C)CC4)cc3OC)nc2N1C1CCCC1 (stereo not drawn) | -13.8% [at 114 µM] | –
O=C(O)CSc1cc(NS(=O)(=O)c2ccc(Br)cc2)c2ccccc2c1O | – | 12.6 µM (active)
COc1nc2ccc(Br)cc2cc1[C@@H](c1ccccc1)[C@@](O)(CCN(C)C)c1cccc2ccccc12 | – | 89.1 µM (active)
O=C(c1ccccc1)c1c(O)cc(O)cc1O[C@@H]1O[C@H](CO)[C@@H](O)[C@H](O)[C@H]1O | -12.7% | –
Cn1sc(=O)n(Cc2ccccc2)c1=O | – | 7.94 µM (active)
N#Cc1ccc(Nc2nc(-c3ccc(O)cc3O)cs2)cc1C(F)(F)F | – | 50.1 µM (active)

biological target: Calcium and integrin-binding protein 1 (Homo sapiens) (UniProt Q99828); experiment: Primary qHTS for Identification of Calcium Integrin Binding Protein 1 (CIB1) Competitor (AID 1508620); settings: CIB1-GST / FITC-alphaIIb peptide fluorescence polarization; series mostly up to 114 µM; activity change, negative = inhibition: at the top concentration;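 for activity change, negative = inhibition: GST tagged CIB1 binding a fluorescein labelled alphaIIb integrin peptide tracer; top concentration of the series differs between compounds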
In short: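 CIB1-GST (1 uM final) and compound incubated 15 min at room temperature before adding FITC-alphaIIb peptide tracer (100 nM final). Competition for binding read by fluorescence polarization (ex 480, em 540) after another 15 min at room temperature.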

SMILES | activity change, negative = inhibition | Potency
CC(=O)C1=CCC2C3CC=C4CC(O)CC(O)C4(C)C3C(O)CC12C (stereo not drawn) | 4.47% [at 57.7 µM] | –
C=C1C(=O)O[C@H]2C1CCC(C)=C1C(=O)C=C(C)[C@@]12O (stereo partly drawn) | -11.9% | –
CC(C)C[C@@H](N)C(=O)N[C@H]1C(=O)N[C@@H](CC(N)=O)C(=O)N[C@H]2C(=O)N[C@H]3C(=O)N[C@H](C(=O)N[C@H](C(=O)O)c4cc(O)cc(O)c4-c4cc3ccc4O)[C@H](O)c3ccc(c(Cl)c3)Oc3cc2cc(c3O[C@@H]2O[C@H](CO)[C@@H](O)[C@H](O)[C@H]2O[C@H]2C[C@](C)(N)[C@H](O)[C@H](C)O2)Oc2ccc(cc2Cl)[C@H]1O | 0.635% [at 57.7 µM] | –
CC(=O)O[C@]1(C(C)=O)CC[C@H]2[C@@H]3CCC4=CC(=O)CCC4=C3[C@@H](c3ccc(N(C)C)cc3)C[C@@]21C | -4.5% | –
Nc1nc(Nc2ccc3c(c2)CCC(N2CCCC2)CC3)nn1-c1cc2c(nn1)-c1ccccc1CCC2 (stereo not drawn) | -4.13% | –
C=C1C(=O)O[C@@H]2/C=C(\CO)CC/C=C(\CO)[C@H](OC(C)=O)C(OC(=O)C(C)CC)C12 (stereo partly drawn) | -4.45% [at 57.7 µM] | –
CC(=O)c1c(C)cc2cccc(O)c2c1O[C@@H]1O[C@H](CO)[C@@H](O)[C@H](O)[C@H]1O | 4.84% [at 57.7 µM] | –
O=C(O)CSc1cc(NS(=O)(=O)c2ccc(Br)cc2)c2ccccc2c1O | – | 44.7 µM (active)
Cn1nc(C(C)(C)C)cc1C(=O)N[C@@H](Cc1cccc(Cl)c1)C(=O)NCC#N | 0.38% | –
COc1cc(-n2cnc3cc(-c4ccc(Cl)cc4)sc3c2=O)ccc1OCCN1CCCC1 | 5.32% | –
CNc1nc(NCc2ccc(NS(C)(=O)=O)cc2Cl)cc(-c2ccccn2)n1 | -0.61% | –
C=C1C(=O)OC2C1CCC1(C)C(O)CCC(=C)C21 (stereo not drawn) | -0.307% | –
COc1ccc(-n2c(SCCCN3C(=O)c4cccc5cccc(c45)C3=O)nnc2-c2ccncc2)cc1 | -5.93% | –
CN[C@H]1CC[C@@H](c2ccc(Cl)c(Cl)c2)c2ccccc21 | 6.21% | –
Cc1ccc(NC(=O)c2ccc(CN3CCNCC3)cc2)cc1Nc1nccc(-c2cccnc2)n1 | -6.06% | –
Cn1sc(=O)n(Cc2ccccc2)c1=O | – | 8.91 µM (active)

SMILES | activity change, negative = inhibition | Potency
C=C1CC[C@@H]2[C@](C)(CO)[C@H](O)CC[C@@]2(C)[C@@H]1/C=C/C1=CCOC1=O | -0.699% [at 57.7 µM] | –
C[C@H]1CC[C@@]2(OC1)O[C@H]1CC3C4CC[C@H]5C[C@@H](O)CC[C@]5(C)C4=CC(=O)[C@]3(C)[C@H]1[C@@H]2C (stereo partly drawn) | 3.35% [at 57.7 µM] | –
C=C1C(=O)O[C@H]2C[C@@H](C)[C@@H]3CCC(=O)[C@@]3(C)C[C@H]12 | -1.91% | –
COC(=O)C[C@H]1C(C)(C)[C@H](OC(=O)c2ccccc2)C2CC3=C4CC(=O)O[C@@H](c5ccoc5)[C@]4(C)CCC3[C@@]1(C)C2=O (stereo partly drawn) | 1.02% [at 57.7 µM] | –
CC(C)=CCc1cc2c(cc1O)OC[C@H]1c3ccc(O)cc3O[C@@H]21 | -8.95% [at 57.7 µM] | –
O=C([C@@H](Cc1cccc(C(F)(F)F)c1)NS(=O)(=O)c1cc(F)c2c(c1)CCNC2)N1CCCC1 | 4.36% | –
C/C1=C\CCC2=CC(OC2=O)C(C)(C)/C=C/C1=O (stereo not drawn) | 0.908% | –
C=C[C@](C)(O)CC[C@H]1C(C)=CC(=O)[C@H]2C(C)(C)CCC[C@]12C | 1.46% | –
COc1cc2ncc(-c3ccccc3)nc2cc1OC | 0.511% | –
CCC(C)C(=O)O[C@H]1[C@H](O)[C@@]2(COC(C)=O)C(CC1(C)C)C1=CCC3[C@@]4(C)CC[C@H](O[C@@H]5O[C@H](C(=O)O)[C@@H](O)[C@H](O)[C@H]5O)[C@@](C)(CO)C4CC[C@@]3(C)[C@]1(C)C[C@@H]2O (stereo partly drawn) | -5.06% [at 30.2 µM] | –
Cc1[nH]c(/C=C2\C(=O)Nc3ccc(S(=O)(=O)N(C)c4cccc(Cl)c4)cc32)c(C)c1C(=O)N1CCN(C)CC1 | -25.5% | –
COc1c2c(nc3occc13)C(CC=C(C)C)(OC)C(O)CC2 (stereo not drawn) | 2.18% [at 57.7 µM] | –
O=C(Cc1cccc(OC(F)(F)F)c1)Nc1ccc(CCCCc2nnc(NC(=O)Cc3ccccn3)s2)nn1 | -0.0582% [at 57.7 µM] | –
CC1(C)CC[C@]2(C(=O)O)CC[C@]3(C)C(=CCC4[C@@]5(C)C[C@@H](O)[C@H](O)[C@@](C)(CO)C5CC[C@]43C)[C@@H]2[C@@H]1O (stereo partly drawn) | 2.84% [at 57.7 µM] | –
C/C(=C\Cc1c(O)c(Cl)c(C)c(C=O)c1O)CC/C=C(\C)[C@H]1CC(=O)C(C)(C)O1 | -1.24% [at 57.7 µM] | –
COc1cc(S(C)(=O)=O)ccc1Nc1nc2ccc(-c3ccc(NC(=O)[C@H](C)c4ccc(F)cc4)cc3)cn2n1 | -1.52% [at 57.7 µM] | –
